# Hits are enriched below; roughly 6.3% of the tested compounds scored in any of these assays.
# TIM10 inh: growth inhibitors of TIM10 yeast strain; inhibition, % at 10 µM; 330,000 tested, 1.4% active; S. cerevisiae TIM10 strain growth, BacTiter-Glo luminescence, 24 h;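 active means inhibition of 40% or more at the single tested concentration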;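 further: wild-type TIM10 isogenic control strain grown at permissive 25 °C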
# tim23-1 inh: inhibits growth of tim23-1 mutant yeast; inhibition, % at 20 µM; 330,000 tested, 1.3% active; S. cerevisiae tim23-1 growth, BacTiter-Glo luminescence, 24 h;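 active means growth inhibition of the mutant yeast at or above 50%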;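 further: temperature-sensitive mutant grown at 25 °C; plate controls were DMSO-treated mutant yeast for no effect and medium wells lacking yeast for full effect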
# Mdm2 MdmX PPI: inhibitors of human Mdm2/MdmX interaction; SaOS-2 split-luciferase Mdm2/MdmX complementation, luminescence; O15151+Q00987; inhibition, % at 8 µM; 330,000 tested, 3% active;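 active means inhibition of at least 50% at 8 µM in the primary screen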
# MPTP block: inhibitors of mitochondrial permeability transition pore. 360,000 tested, 1.4% active. isolated mouse mitochondria, Ca2+ swelling absorbance, 30 min. AID 602449. inhibition, % at 10 µM;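 active means inhibition of 50% or more, scaled per plate between neutral and stimulator controls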;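 further: 0% = DMSO wells given calcium and 100% = 1 mM EGTA wells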
# tim10-1 inh: growth inhibitors of tim10-1 mutant yeast; S. cerevisiae tim10-1 ts strain growth, BacTiter-Glo, 24 h; 330,000 tested, 2.2% active; inhibition, % at 20 µM;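 active means inhibition of at least 40%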;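 further: mutant grown at 25 °C; 0% = DMSO wells with yeast and 100% = wells holding no yeast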
# TIM10 conf: TIM10 yeast growth inhibition, confirmed | shares compounds with TIM10 inh | 4,600 tested, 63% active | inhibition, % at 10 µM | AID 463215 | S. cerevisiae tim10 strain growth, BacTiter-Glo luminescence, 24 h;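 active means inhibition of yeast growth at or above a set limit in either of two replicates at 10 µM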;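 further: this counterscreen used the strain with wild-type TIM10; 0% = yeast with DMSO and 100% = medium wells lacking yeast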
# * marks the source's active call; other numbers are inactive results; x = no result given.
SMILES,TIM10 inh,tim23-1 inh,Mdm2 MdmX PPI,MPTP block,tim10-1 inh,TIM10 conf
CC(=O)c1c(C)[nH]c(C(=O)CSc2nnc(-c3cccs3)n2Cc2ccccc2)c1C,16,10,18,-2,18,x
Cc1cc(NCc2ccccn2)n2ncc(-c3ccccc3)c2n1,-12,-30,-7,-2,3,x
CCN(c1ccccc1)S(=O)(=O)c1ccc(Cl)c(NC(=O)COC(=O)c2cc(O)c3ccccc3c2O)c1,45*,35,17,x,28,32*
CC(=O)COC(=O)c1cc(-c2ccc(C)cc2)nc2ccccc12,35,25,6,0,37,x
c1ccc2c(c1)-c1ccccc1C2N1CCOCC1,x,x,x,-1,x,x
Cc1ccc(S(=O)(=O)c2nc(Nc3nccs3)sc2Cl)cc1,48*,18,29,42,29,29
COc1cccc(C(O)c2ncc(-c3ccc(Cl)cc3)[nH]2)c1 (stereo unspecified),x,x,x,0,x,x
COc1ccc(CNC(=O)[C@H](Cc2c[nH]c3ccccc23)NC(=O)[C@@H]2Cc3ccccc3CN2)cc1,1,11,9,-2,4,x
S=c1nc(-c2sccc2OCc2ccc(Cl)cc2Cl)[nH][nH]1,41*,-1,-10,1,34,29*
O=C1c2cccc3c([N+](=O)[O-])ccc(c23)C(=O)N1Cc1cccnc1,x,x,x,2,x,x
C=C[C@@H]1c2ccccc2N(S(=O)(=O)c2ccc(C)cc2)[C@H](c2ccc(OC(C)=O)cc2)C1(C#N)C#N,15,26,46,1,13,x
C=CCOC(=O)C1=C(C)NC(=S)NC1/C=C/c1ccccc1 (stereo unspecified),43*,7,24,-3,29,1
N=c1n(CCN2CCOCC2)c2ccccc2n1CC(O)COc1ccccc1 (stereo unspecified),-14,10,16,-1,6,x
COc1ccc(C(=S)N2CCOCC2)cc1OC(=O)c1cccc([N+](=O)[O-])c1,41*,25,-11,0,36,23
COc1ccc(C2CC(c3ccccc3)=NN2C(=O)COC(=O)c2ccc(S(C)(=O)=O)cc2)cc1 (stereo unspecified),14,29,20,0,22,x
COc1cccc(-c2cc(C(=O)N3CCN(C(c4ccccc4)c4ccccc4)CC3)no2)c1,57*,30,25,1,40,44*
Cc1ccc(NC(=O)c2ccc3c(c2)OCO3)cc1Cl,42*,48,-343,1,-27,34*
O=[N+]([O-])c1ccc(NN=Cc2cccc(O)c2)nc1,x,x,x,1,x,x
Nc1ccc(-c2nc3ncccc3o2)c(Cl)c1,42*,42,-83,-1,-3,23
COc1ccc(-c2[nH]n(-c3ccc([N+](=O)[O-])cc3)c(=O)c2C=NCc2ccncc2)cc1,43*,33,30,3,36,7
CC(C)Oc1cccc(C(=O)C2CCCN(C(=O)c3cncs3)C2)c1 (stereo unspecified),-4,5,-21,1,18,x
NC(=O)CC[C@H](NC(=O)OCc1ccccc1)C(=O)OCc1ccc(Cl)cc1,45*,14,0,-2,15,-10
CCOC(=O)NC1(Nc2cccc(Cl)c2)Oc2ccccc2O1,x,x,x,1,x,x
Cc1ccc(O)c(-c2cc(-c3ccccc3F)[nH]n2)c1,48*,18,-18,2,39,43*
COc1ccc2c(c1)C(=NO)c1cc(OC)ccc1-2,45*,10,0,0,38,38*
SMILES,TIM10 inh,tim23-1 inh,Mdm2 MdmX PPI,MPTP block,tim10-1 inh,TIM10 conf
O=C(c1cnccn1)N1CCc2c([nH]c3ccccc23)C1c1cccc(Cl)c1 (stereo unspecified),41*,30,36,7,23,24
COc1ccc(CCCC(=O)N/N=C/c2cccc(OC)c2O)cc1C,55*,35,44,10,6,-10
C=CCn1c(=O)[nH]c(=O)c2c(N)c(C(=O)c3ccc(OC)cc3)sc21,x,x,x,1,x,x
COC(=O)CC1COc2ccccc2N1C(=O)c1ccc(OC)cc1 (stereo unspecified),9,26,-13,1,16,x
COc1ccccc1OCCCN1C(=O)C(=O)c2cccc(C)c21,18,37,23,1,9,x
COc1cc(NC(=S)Nc2cccc(C)n2)cc(OC)c1OC,47*,17,-5,2,37,30*
Cc1nc(SCC(=O)NCC2CCCO2)c2c3c(sc2n1)CCC3 (stereo unspecified),9,31,24,1,8,x
Clc1nc(-c2ccccc2)c2ccccc2n1,0,-4,10,0,-11,x
Cc1ccc(NC(=O)C/C(N)=N/OC(=O)Nc2cccc(Cl)c2)cc1,40*,11,4,3,36,24
O=C(Nc1nc(-c2ccccc2)cs1)C1COc2ccccc2O1 (stereo unspecified),41*,44,-7,1,24,35*
O=C(Cc1ccc(S(=O)(=O)N2CCOCC2)s1)NCC(=O)Nc1ccccc1Br,2,-1,8,0,13,x
CNc1ccc(/C=C/C(=O)c2cccc3ccccc23)cc1[N+](=O)[O-],45*,39,21,0,39,-9
COc1ccc(CN2C[C@@H](CO)O[C@@H](n3cnc4c(NCc5ccco5)ncnc43)C2)cc1,x,x,x,-1,x,x
COc1cccc2cc(C(=O)OC(C)C(=O)c3ccc(C)cc3)c(=O)oc12 (stereo unspecified),8,31,2,0,14,x
CCc1nc2c(OCC3COc4ccccc4O3)cccn2c1N(C)C(=O)c1ccc(OC)cc1 (stereo unspecified),x,x,x,-1,x,x
COC(=O)Cc1ccc(NC(=S)NCCSc2ccc(C)cc2)cc1,55*,13,20,30,39,35*
Cc1c(C(=O)Nc2nc3ccccc3[nH]2)oc2c(Cl)cccc12,44*,45,32,2,4,24
CN1c2ccccc2C(C)(C)[C@]12C=Cc1cc(O)ccc1O2,45*,42,49,4,36,35*
Cc1cc(Cl)ccc1C(O)c1ncc(-c2cccc(C(F)(F)F)c2)[nH]1 (stereo unspecified),x,x,x,10,x,x
CC(C)CN1C(=O)c2ccc(NC(=O)c3ccccc3F)cc2C1=O,14,3,-5,-1,-14,x
Cc1ccc2nc(N3CCN(Cc4ccc(F)cc4)C3=O)c(C)cc2c1,46*,3,-23,4,22,60*
Cc1cccc(-c2n[nH]c(=S)n2Cc2ccccc2)c1,41*,23,-13,-6,38,-40
O=C(N/N=C/c1sc(=O)n(-c2ccccc2)c1Cl)c1ccccc1,42*,48,-40,3,31,22
Cc1[nH]n(-c2ccc([N+](=O)[O-])cc2)c(=O)c1C=NCCc1c(C)[nH]c2ccccc12,45*,8,-9,5,21,-15
CC(=O)Oc1ccc2ccccc2c1C(NC(=O)Cc1ccccc1)c1ccc(Cl)cc1 (stereo unspecified),40*,39,36,32,24,30
